Compounds without any hit were thinned out: in the full panel of roughly 79,000, 15% have a hit. Active and inactive are the calls of the source. Cut-off read from the data, not from the text of the source: active = growth inhibition above about 70%; inactive = the rest. Where a SMILES comes first, the peptide text is derived from it. The star is where a group is joined. Cbz = O=C(OCc1ccccc1)*
Assays:
[1] = NCI Yeast Anticancer Drug Screen. Data for the rad50 strain (AID 155);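 note: 0% = growth of vehicle-only cultures of the same strain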; settings: S. cerevisiae rad50 strain growth inhibition; at 50.0 µM; hits give high values
How it was run: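 Cells are treated with compound, grown, and their growth is then scored against vehicle-only cultures of the same repair-deficient yeast strain.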

[2] = NCI Yeast Anticancer Drug Screen. Data for the mec2-1 strain (AID 157); settings: S. cerevisiae mec2-1 strain, at 50.0 µM, hits give high values
How it was run: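 Mutant yeast (mec2-1) grown with compound; growth inhibition relative to vehicle control reported.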

[3] = NCI Yeast Anticancer Drug Screen. Data for the sgs1 mgt1 strain (AID 161);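 note: 0% = growth of cultures given vehicle only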; settings: S. cerevisiae sgs1 mgt1 strain, at 50.0 µM, hits give high values
How it was run: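 Percent growth inhibition was derived by comparing compound-exposed mutant yeast with vehicle-exposed cultures. The strain carries alterations in DNA damage repair.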

[4] = NCI Yeast Anticancer Drug Screen. Data for the cln2 rad14 strain (AID 165);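 note: 0% = growth equal to vehicle treated cultures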; settings: S. cerevisiae cln2 rad14 strain, at 50.0 µM, hits give high values
How it was run: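 Readout is yeast growth inhibition versus vehicle-treated controls, using a strain with cln2 and rad14 alterations exposed to compound.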

[5] = NCI Yeast Anticancer Drug Screen. Data for the bub3 strain (AID 167); settings: S. cerevisiae bub3 mutant strain, at 50.0 µM, hits give high values
How it was run: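 Part of a panel of yeast mutants defective in DNA damage repair or cell cycle regulation. Each strain is grown with compound, and inhibition is calculated relative to solvent-treated cultures.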

[6] = NCI Yeast Anticancer Drug Screen. Data for the mlh1 rad18 strain (AID 175); settings: S. cerevisiae mlh1 rad18 strain growth inhibition; at 50.0 µM; hits give high values
How it was run: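 Genetically defined yeast (DNA repair-deficient) exposed to compounds; growth inhibition determined relative to vehicle.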

Measured: growth inhibition

CN1C(C)(C)CC(O)(C(O)(c2ccccc2)c2ccccc2)CC1(C)C
inactive: [1] 10.4% | [2] -9.35% | [3] -14.6% | [4] -14% | [5] -11.2% | [6] 3.7%

O=C(O)CC(C(=O)O)C1c2ccccc2-c2ccccc21 (stereo not drawn)
inactive: [1] -0.1% | [2] -27.2% | [3] -40.4% | [4] -17.2% | [5] -49.2% | [6] 3.6%

COc1ccc(CCc2ccc(OC)c(OCc3ccccc3)c2)cc1COc1ccccc1
inactive: [1] 41.9% | [2] 0.45% | [3] 22.1% | [4] 3.85% | [5] -1.8% | [6] 5.95%

BrCCCC1OCCO1
inactive: [2] 53% | [4] 43.5% | [6] 60.2%
active: [1] 93.8% | [3] 85.8% | [5] 73.4%

CCN(CC)C(=S)N1CCCCC1
inactive: [1] 10.2% | [2] -14.6% | [3] -14.2% | [4] -65.4% | [5] -15.9% | [6] -7.25%

c1cc2c3c(cccc3c1)C1C2C2c3cccc4cccc(c34)C12 (stereo not drawn)
inactive: [1] -11.6% | [2] 18.2% | [3] 7.35% | [4] -2.7% | [5] 3.9% | [6] 0.05%

CCC(=O)c1cc(-c2cc(C(=O)CC)[nH]n2)n[nH]1
inactive: [1] -27.5% | [2] 3.95% | [3] -5.7% | [4] -18.4% | [5] 2.15% | [6] 3.85%

CC(=O)OCC(OC(C)=O)C(OC1OC(COC(C)=O)C(OC(C)=O)C(OC(C)=O)C1OC(C)=O)C(OC(C)=O)C(C=O)OC(C)=O (stereo not drawn)
inactive: [1] -0.2% | [2] 10.8% | [3] 9.75% | [4] -5.75% | [5] -3.8% | [6] -7.95%

CCCCCCCCCCc1ccc(CCCCCCCCCC)cc1
inactive: [1] 7% | [2] 7.2% | [3] 4.6% | [4] -4.55% | [5] 2.05% | [6] -7.9%

[B]C(=O)NC(CC(C)C)C(=O)NCC(=O)NC1c2ccsc2C(=O)C1O (stereo not drawn) (tested in a mixture with another compound)
inactive: [1] -23.5% | [2] 3.95% | [3] -23.8% | [4] -8.45% | [5] 0% | [6] 2.05%

O=c1[nH]c2cc(Cl)ccc2nc1/C=C(\O)c1ccco1
inactive: [1] 7.55% | [2] -10.4% | [3] -16.1% | [4] 10.3% | [5] -33.6% | [6] 13.3%

O=C(Nc1cccc2ccccc12)O/N=C/c1ccccn1
inactive: [1] -9.3% | [2] -3.4% | [3] -11.4% | [4] 39.3% | [5] -7% | [6] -1.7%

Cc1cccc(C)c1NC(=O)C(Cl)Cl
inactive: [1] -2.9% | [2] -0.6% | [3] -3.9% | [4] 5.05% | [5] -12% | [6] -0.15%

CCOC(=O)CCC(NC(=O)OCc1ccccc1)C(=O)NC(CCC(=O)OCC)C(=O)OCC (stereo not drawn) (Cbz-Glu(OEt)-Glu(OEt)-OEt; configuration not given here)
inactive: [1] 17.9% | [2] 3.15% | [3] -11.4% | [4] 7.55% | [5] 4.65% | [6] -25.8%

O=C1c2ccccc2-c2nc(-c3ccccc3)cc3c2c1nc1ccccc13
active: [1] 79% | [5] 75%
inactive: [2] 51.7% | [3] 67.2% | [4] 64.8% | [6] -7.15%

O=C(NN1C(=O)C(Cl)C1c1cccc(O)c1)c1ccccc1O (stereo not drawn)
inactive: [1] -47.5% | [2] -34% | [3] -32.8% | [4] 5.55% | [5] -29.2% | [6] -39.1%

CCOC(=O)NC(NC(=O)OCC)c1ccc2c(c1)OCO2
inactive: [1] -38.5% | [2] 17.4% | [3] 17.1% | [4] -11.8% | [5] 5.75% | [6] 3.8%

COc1cc2ccc(=O)oc2cc1O
inactive: [1] 14.6% | [2] 9.35% | [3] 9.05% | [4] 19.4% | [5] 16.4% | [6] 4.05%

O=Cc1ccc(OC(=O)c2ccccc2)cc1
inactive: [1] -6.35% | [2] -25.6% | [3] 13.3% | [4] -13.3% | [5] -1.25% | [6] 3.95%

CC(C)C1CC(O)C(C)C(C(C)C)C1 (stereo not drawn)
inactive: [1] 4.05% | [2] -17.5% | [3] -12.9% | [4] -28.2% | [5] -1.65% | [6] -20.6%

NCCN1CCCCCc2ccccc21
inactive: [1] -63.2% | [2] -53% | [3] -49.8% | [4] -17.4% | [5] -41.1% | [6] -39.3%

C/C(=N\N=C(/C)c1ccc(C)cc1)c1ccc(C)cc1
inactive: [1] 10.7% | [2] -30.3% | [3] 20.1% | [4] 6.1% | [5] 2.45% | [6] 3.7%

O=C(Nc1ccccc1)OCc1cnc2ccccc2c1
inactive: [1] 6.05% | [2] -22.6% | [3] 9.2% | [4] -9.4% | [5] 3.05% | [6] -2.8%

CC(C)(C)OC(=O)NC(CCCCNC(=O)OCc1ccccc1)C(=O)NCCNc1ccc(NCCNC(=O)C(CCCCNC(=O)OCc2ccccc2)NC(=O)OC(C)(C)C)c2c1C(=O)c1ccccc1C2=O (stereo not drawn)
inactive: [1] -3.7% | [2] 0.1% | [3] -27.4% | [4] -1.4% | [5] -31.6% | [6] -52.8%

C=CCNC(=S)N/C=C\c1c(C(=O)O)cc([N+](=O)[O-])cc1[N+](=O)[O-]
inactive: [1] -7.85% | [2] -24.1% | [3] -31.2% | [4] -23.2% | [5] 3.2% | [6] 5.6%

COc1cc([N+](=O)[O-])c2nccc(C)c2c1
inactive: [1] 13.1% | [2] 6.1% | [3] -0.6% | [4] -5.05% | [5] -5.1% | [6] 18.6%

NNC(=O)CCSCCC(=O)NN
inactive: [1] 7.85% | [2] -17.2% | [3] 3.4% | [4] -28.9% | [5] -5.95% | [6] -0.75%

CC(C)CCC[C@@H](C)[C@H]1CC[C@H]2[C@@H]3CC[C@H]4C[C@H](N[C@@H]5CC[C@@]6(C)[C@@H](CC[C@@H]7[C@@H]6CC[C@]6(C)[C@@H]([C@H](C)CCCC(C)C)CC[C@@H]76)C5)CC[C@]4(C)[C@H]3CC[C@]12C
inactive: [1] 55.1% | [2] 19.2% | [3] 46.8% | [4] -2.8% | [5] 15.3% | [6] 36.7%

c1ccc2c(c1)CC1c3ccccc3CC21 (stereo not drawn)
inactive: [1] -1.2% | [2] -7% | [3] -1.95% | [4] -28.4% | [5] 0.75% | [6] -2.35%

COc1ccc2ccccc2c1C=O
inactive: [1] 33.5% | [2] 23% | [3] 40.1% | [4] -16.2% | [5] 5.45% | [6] 47.8%

O=C1c2ccccc2S(=O)(=O)c2cc(-c3nn[nH]n3)ccc21
inactive: [1] -2.6% | [2] -29.8% | [3] -22.8% | [4] 0.6% | [5] -13.7% | [6] -48%

S=C(Nc1ccccc1)c1ccccc1
inactive: [1] -23.2% | [2] -16.5% | [3] -5.25% | [4] -29.3% | [5] -5.1% | [6] 16.1%

CC(=O)Nc1ccc(N(C)C)c(C)c1
inactive: [1] -6.65% | [2] -7.55% | [3] -1.85% | [4] -7.75% | [5] 12.9% | [6] -10.2%

COc1ccc(CCCCl)c(C2=NCCc3cc(OC)c(OC)cc32)c1
inactive: [1] 19.6% | [2] 2.4% | [3] -37.8% | [4] -6.1% | [5] -37.8% | [6] 0.9%

CC(NC(=O)C(N)CCC(=O)O)C(=O)NCP(=O)(O)O (stereo not drawn)
inactive: [1] -13.1% | [2] -49% | [3] 0.35% | [4] 26.4% | [5] 4.25% | [6] 8%

NNC(=S)N/N=C/C(Cl)=C(\Cl)C(=O)O
inactive: [1] -2.2% | [2] -13.2% | [3] 1.8% | [4] -2% | [5] 0.1% | [6] -1.75%

CC(C)C(/C=C/c1ccccc1)=N\NC(=S)NN
inactive: [1] -5.25% | [2] -5.9% | [3] 17.1% | [4] 13.4% | [5] 26.6% | [6] 32.4%

COc1cc(C(=O)N2C3C4CCC(C)(OC4(C)C)C32)cc(OC)c1OC (stereo not drawn)
inactive: [1] 18.4% | [2] -15.4% | [3] 2.8% | [4] 10.2% | [5] 6% | [6] -8.9%

From PubChem BioAssay (NCI)
